# HCV inhibitor: blocks hepatitis C virus; hit rate 3.4% among 340,000; Potency, µM (series often up to 41.8 µM), without a hit: at the top dose activity change, negative = inhibition, most hits filed as inhibitors; Huh7.5.1 HCVcc-Cre infection, luciferase reporter, 44 h
#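 Compounds are dispensed onto cells plated 4 h earlier at 1,000 per well, with HCVcc-Cre virus (about 0.5 moi) added next. Following 44 h of culture, luminescent signal is measured for 15 sec after 15 min with substrate at room temperature.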
# AMA1 RON2 block: disrupts binding of P. falciparum AMA1 to RON2 | AlphaScreen AMA1-biotinylated RON2 peptide binding | Potency, µM (doses to about 58.2 µM), for the others: at the highest dose activity change, negative = inhibition, most hits filed as inhibitors | hit rate 0.2% among 360,000;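 further: 0% = vehicle wells and -100% = peptide control; nearly all actives have a fitted effect of over 45% in size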
#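 AMA1 (3D7) with his tag at 25 nM final met compounds first, then biotinylated RON2 peptide at 25 nM; detection used donor plus acceptor beads, 10 µg/mL apiece, read by AlphaScreen after 30 min at room temperature.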
# Pf growth 48h: P. falciparum growth inhibition at 48 hours (one generation). Potency, µM (highest dose often 28.7 µM), for the others: at the top dose activity change, negative = inhibition, hits mostly inhibitors. hit rate 5.9% among 310,000. P. falciparum luciferase growth in erythrocytes, 48 h
#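 Luciferase-expressing P. falciparum in infected erythrocytes (2% hematocrit, 0.1% parasitemia final) in RPMI 1640/0.5% Albumax were exposed to compound for 48 hours at 37 C, 5% CO2; growth read as luminescence.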
# Pf growth 96h: inhibits malaria parasite growth, 96 h; Potency, µM (top dose mostly 28.7 µM), inactives show at the top dose activity change, negative = inhibition, hits mostly inhibitors; hit rate 6.9% among 320,000; P. falciparum luciferase reporter growth, 96 h
#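 96 h incubation, 37 C, 5% CO2, of luciferase-reporter P. falciparum-infected RBCs (2% hematocrit, 0.05% parasitemia final) with test compounds; endpoint luminescence.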
# * marks the source's active call; other numbers are inactive results; i = inactive; ? = inconclusive; . = not tested or not shown; [ ] = remark or other dose. The list is not random: actives were taken first. Their share in the collection is about 11%. The call rests on the fitted dose curve; in most records, active means well fitted curve in the direction sought with a large enough effect; inconclusive means small, poorly fitted or top-dose-only effect, or another doubt; inactive means no such curve, though single readings can be large; an effect the other way counts as inactive or inconclusive. Unless noted, on the % scale 0 is the no-effect control and ±100 the full control effect; potency means the concentration at half of the fitted maximal effect.
SMILES,HCV inhibitor,AMA1 RON2 block,Pf growth 48h,Pf growth 96h
FC(F)(F)C1=NNC(c2ccc3ccccc3c2)=NN1,.,16%,.,.
CCOC(=O)C1(C)NC(c2ccc(OC)c(OC)c2)C2C(=O)N(CC)C(=O)C21 (stereo unspecified),-3%,13%,17%,-10%
CC(C)(O)C#Cc1ccc(N2C(c3ccsc3)=Cc3ccc(F)cc3C2c2c[nH]c3ccccc23)cc1 (stereo unspecified),.,2%,.,.
CCn1c(SCC(=O)N(C)c2ccccc2)nc2c([nH]c3ccccc32)c1=O,-16%,-10%,?,?
Cc1[nH]n(C(C)(C)C)c(=O)c1Sc1ccccc1,13%,17%,-11%,12µM*
Cc1ccc(C)c(S(=O)(=O)N2CCN(C(=O)c3ccnn3C)CC2)c1,-27%,-1%,?,41%
COc1ccccc1NC(=O)CS(=O)(=O)c1cn(CC(=O)N2CCCC2)c2ccccc12,15%,-8%,-15%,-16%
CC(C)=CCC12Oc3cc(O)ccc3C1(O)Oc1cc(O)c([C@H]3C=C(C)CC(c4ccc(O)cc4O)[C@H]3C(=O)c3ccc(O)cc3O)c(O)c1C2=O (stereo partly specified),13µM*,-15%,.,.
CCOc1cc(-n2cnnn2)c(OCC)cc1NC(=O)c1cnccn1,-5%,2%,-3%,5.2µM*
O=C(O)CC(NC(=O)C1c2ccccc2Oc2ccccc21)c1ccc(Cl)cc1 (stereo unspecified),11%,-1%,20%,i
CCOC(=O)N1CCC(Nc2c(-c3ccc(C)c(C)c3)c(=O)c2=O)CC1,-26%,1%,-7%,0.52µM*
O=C(Nc1ccc(C2=NCCN2)cc1)c1ccc(Cl)c(C(=O)Nc2ccc(C3=NCCN3)cc2)c1,.,.,2.3µM*,0.21µM*
CCc1ccc(S(=O)(=O)N/N=C\c2ccc3c(c2)OCO3)cc1,?,-7%,19%,18%
Clc1ccc2[nH]c3c(NCCCN4CCOCC4)ncnc3c2c1,?,17%,0.41µM*,212%
COCOCCn1cc(CN2CCS(=O)(=O)N(Cc3ccc(-c4cccc(CO)c4)cc3)C(C)C2=O)nn1 (stereo unspecified),.,-5%,.,.
COc1ccc(C(=O)Nc2ccc(NC(C)=O)cc2)cc1S(=O)(=O)N1CCCCC1C (stereo unspecified),?,-10%,?,?
O=C(C1CCCCC1)N1CCC(c2nc3ccccc3[nH]2)CC1,-5%,0%,-25%,9.3µM*
C[C@H]1C(=O)N(C)CCN1Cc1cn(C)nc1-c1ccc(Oc2ccccc2)cc1,?,-3%,?,-12%
COc1ccc(C(=O)NNC(=O)CCn2nnc(-c3ccc(C)cc3)n2)cc1OC,9%,119%,33%,40%
COc1cc(/C=C/c2ccc3cccc(O)c3n2)ccc1O,11µM*,93%,-61%,?
CCOC(=O)CSc1nc2c(c(=O)[nH]c(=O)n2C)n1CCc1ccccc1,-22%,2%,6%,?
O=C(N/N=C/c1ccccn1)c1cccc([N+](=O)[O-])c1,-9%,92%,?,-2%
Cc1ccc(S(=O)(=O)Cn2nnnc2C(C(C)C)N2CCN(c3nc4ccccc4s3)CC2)cc1 (stereo unspecified),?,-2%,4.7µM*,?
CCCCn1c(-c2ccc(OC)cc2)nc2c(=O)n(C)c(=O)[nH]c21,10%,25%,-12%[0.00184 µM],1.7µM*
COc1ccc(CNC(=O)CN2C(=O)NC(Cc3ccccc3)(c3ccccc3)C2=O)cc1OC (stereo unspecified),-2%,-4%,?,15µM*
SMILES,HCV inhibitor,AMA1 RON2 block,Pf growth 48h,Pf growth 96h
Cc1cccc(NC(=O)Nc2ccc(S(N)(=O)=O)cc2)c1,-5%,-13%,9%,30%
N/C(=N\OC(=O)c1cccc2ccccc12)c1cccnc1,11µM*,13%,?,-7%
O=C(Nc1nc(-c2ccccc2)cs1)c1ccccc1NS(=O)(=O)c1ccc(F)cc1,?,-18%,13µM*,3.7µM*
Cc1cc(C(=O)CN2C(=O)NC(C)(c3cc(F)ccc3F)C2=O)c(C)n1C1CC1 (stereo unspecified),13%,-11%,.,.
O=C(O)c1cccnc1SCc1cccc(Br)c1,7%,-10%,1.7µM*,-8%
CCn1c(COc2ccccc2C)nnc1SCC(=O)N1CCN(c2ccccc2)CC1,?,-12%,10µM*,?
CCCCc1nc(Cl)c(C#N)c2c1CSC(C)(C)C2,?,16%,6%,18%
Cc1cc(C)c2nc(SC3CCOC3=O)cc(C)c2c1 (stereo unspecified),-8%,4%,5%,36%
COc1cccc(CN2CCN(C(=O)c3ccc(-c4ccccc4)cc3)CC2)c1OC,-28%,-26%,-23%,2.9µM*
O=C(Nc1cccc(-c2cn3ccccc3n2)c1)c1cccc(Cl)c1,11µM*,-11%,?,?

# Screening data as filed in PubChem BioAssay.
